# Test results as given in PubChem BioAssay (NCI).
# The panel holds about 83,000 compounds, 20% with a hit somewhere; the sample as a whole holds those more often.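 Cells were grown in 96-well plates and exposed to the test compound at a single concentration for 48 hours; results are reported as percent growth, with values below 10 considered active.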 A number with no mark means an inactive call. The source made the active and inactive calls.
# Legend:
# Experiment in all cases: NCI-60 one-dose screen, 48 h (100 = growth as untreated, 0 = no growth, -100 = all killed)
# Conditions in all cases: 10 µM unless noted
# SR leukemia = system: SR leukemia
# RPMI-8226 leukemia = system: RPMI-8226 leukemia
# OVCAR-8 ovarian = system: OVCAR-8 ovarian
# OVCAR-4 ovarian = system: OVCAR-4 ovarian
# SK-OV-3 ovarian = system: SK-OV-3 ovarian
# IGROV1 ovarian = system: IGROV1 ovarian
# OVCAR-3 ovarian = system: OVCAR-3 ovarian
# HS 578T breast = system: HS 578T breast
# NCI/ADR-RES ovarian = system: NCI/ADR-RES ovarian
# OVCAR-5 ovarian = system: OVCAR-5 ovarian
Compound,growth (SR leukemia),growth (RPMI-8226 leukemia),growth (OVCAR-8 ovarian),growth (OVCAR-4 ovarian),growth (SK-OV-3 ovarian),growth (IGROV1 ovarian),growth (OVCAR-3 ovarian),growth (HS 578T breast),growth (NCI/ADR-RES ovarian),growth (OVCAR-5 ovarian)
COC(=O)Nc1nc2ccc(Sc3ccccc3)cc2[nH]1,14.5%,42.1%,9.03% (active),49.4%,13.5%,30.4%,-78.1% (active),30.3%,-30.1% (active),–
O=C(NC(=S)Nc1ccc(Cl)cc1)c1ccccc1,67.9%,95.3%,102%,85.6%,115%,–,125%,127%,104%,84.8%
CCCCCCCCCCCC(=O)OCCNC(=O)C[n+]1ccccc1,104%,100%,97.4%,105%,96.7%,–,115%,139%,113%,113%
O=C(Nc1cccc([N+](=O)[O-])c1)c1ccc2ccccc2c1O,92.2%,-7.69% (active),80%,44.5%,74.6%,–,36.9%,69.7%,53.1%,64.2%
CC(NCCC(c1ccccc1)c1ccccc1)c1ccccc1 (stereo not drawn),-35.6% (active),26.3%,84.3%,64.9%,99.1%,55.6%,78.4%,82.8%,79.1%,–
CCOc1ccc(Cc2nccc3cc(OCC)c(OCC)cc23)cc1OCC,26.7%,47.3%,69.1%,54.6%,87.2%,16.6%,75%,78.1%,65.3%,–
COc1ccc(C(=O)NC(=O)Nc2ccc3c(c2)NC(=O)/C3=C\c2[nH]c(C)c(CCC(=O)O)c2C)c(F)c1,18.8%,13%,8.62% (active),77%,56.6%,43%,23.4%,-5.02% (active),88.7%,–
CCOc1ccc(NC(=O)Nc2cc(C(C)C)ccc2C)cc1,36.6%,43.4%,27.1%,44.6%,93.4%,–,50.9%,4.79% (active),58.7%,57.7%
C=C1C(=O)O[C@H]2[C@H]1CC/C(COC(=O)c1ccc(C#N)cc1)=C\CC[C@@]1(C)O[C@@H]21,-10% (active),-35.8% (active),1.03% (active),35.9%,106%,7.59% (active),-10.7% (active),70%,54.5%,–
Cc1[nH]c2ccc(F)cc2c1CCNC(=O)C1CCN(C(=O)c2ccc(-c3ccccc3)cc2)CC1,8.16% (active),44.5%,56.3%,44.7%,63.8%,67.1%,63.8%,72.7%,49.6%,–
c1ccc2c(c1)Oc1cccnc1-n1nccc1-2,94.2%,96.9%,99.6%,110%,104%,104%,108%,90.1%,100%,–
CN(C)CCCOc1c(Br)cc(/C=C/C(=O)N(C)CCc2cc(Br)c(OCCCN(C)C)c(Br)c2)cc1Br,-34.5% (active),-23.6% (active),30.7%,79.7%,102%,48.2%,75.7%,75.7%,56.6%,–
CC(CCC(=O)O)[C@H]1CCC2C3C(=O)C[C@@H]4CC(=O)CC[C@]4(C)C3CC(=O)[C@@]21C (stereo partly drawn),97.4%,98.8%,103%,112%,106%,105%,117%,105%,99.7%,–
O=C1C(SCCO)=C(SCCO)C(=O)N1c1ccc(-c2ccccc2)cc1,-47.6% (active),-14% (active),3.35% (active),10.3%,106%,–,-92% (active),-50.7% (active),104%,102%
O=C(O)c1cc2ccccc2cc1Nc1ccccc1,97.8%,78.4%,100%,97.5%,106%,–,108%,121%,93%,90.8%
CN(C)CC/C=C1\c2ccccc2Sc2ccc(Cl)cc21,62%,72%,69.2%,69.9%,74.1%,53.8%,74.4%,65.6%,63.2%,–
COc1ccc2c(c1)OC(N)=C(C#N)C2c1ccc(F)cc1 (stereo not drawn),18.1%,6.87% (active),34.4%,69%,16.6%,53.1%,16.9%,18.8%,26%,–
CN1CCN(C(=O)/C=C/c2ccc([N+](=O)[O-])o2)CC1,53.6%,82.3%,77.4%,76.3%,100%,–,92%,69.2%,99.7%,127%
C=C1c2c(Cl)ccc(O)c2C(O)=C2C(=O)[C@]3(O)C(O)=C(C(N)=O)C(=O)[C@@H](N(C)C)[C@@H]3[C@@H](O)[C@H]12,-8.97% (active),13.2%,9.79% (active),23.7%,11.2%,-2.89% (active),-16.2% (active),5.86% (active),61.2%,–
CC(Cc1cccc(C(F)(F)F)c1)NCCOC(=O)c1ccccc1 (stereo not drawn),92.4%,116%,110%,110%,106%,105%,115%,101%,92.9%,–
CCOC(=O)NNc1nncc2ccccc12,93.3%,105%,98.2%,116%,101%,106%,121%,98.9%,103%,–
CCCCOc1nc2ccc(Cl)cc2cc1/C=C/C(=O)/C=C/c1ccc(Cl)cc1,20.3%,0.229% (active),70.2%,91.5%,92.5%,45.8%,51.1%,76.8%,100%,–
Nc1ccc(S(=O)(=O)Nc2ccnn2-c2ccccc2)cc1,95.5%,117%,93.7%,109%,103%,107%,111%,103%,103%,–
CCCCN(CCCC)c1ccc(C(=N)c2ccc(N(C)C)cc2)cc1,-44.4% (active),-43.3% (active),-15.4% (active),7.13% (active),-7.53% (active),–,-74.3% (active),-68.9% (active),-47.4% (active),-2.12% (active)
O=C(Nc1ccc(-n2cc(-c3ccncc3)c(-c3ccc(O)c(Cl)c3)n2)cc1)c1ccc(Cl)c(C(F)(F)F)c1,8.48% (active),-26.9% (active),17.8%,62.6%,56%,52.9%,4.18% (active),–,18.5%,–
OCc1cn(-c2ccc(Cl)cc2)nc1-c1ccc(O)cc1,82.1%,97.3%,–,91.6%,105%,91.3%,108%,105%,94.7%,99.9%
CCC1(C(N)=O)CC2C=CC1CC2 (stereo not drawn),109%,89.1%,61.2%,108%,91.9%,–,115%,149%,244%,–
COc1ccc(C[C@H](N)C(=O)N[C@@H]2[C@@H](CO)OC(n3cnc4c(N(C)C)ncnc43)[C@@H]2O)cc1 (stereo partly drawn),-37.7% (active),12.5%,-52.3% (active),-32.9% (active),-25.3% (active),-42.3% (active),-94.7% (active),11.8%,93.4%,–
CC1CCc2cc(F)cc3c(=O)c(C(=O)O)cn1c23 (stereo not drawn),95.4%,105%,97.5%,111%,108%,109%,114%,103%,94.8%,–
CCOc1cccc(Nc2nc(N)nc3[nH]c4ccc(O)cc4c23)c1,65.7%,42.4%,–,66.3%,55.9%,16.7%,58.5%,58.5%,80.4%,63.1%
